Screening results as filed in PubChem.
Shown are actives, neighbours in structure and some others; about 1.4% of the full set was active somewhere.
TPT1 inh = inhibitors of Candida albicans tRNA 2'-phosphotransferase TPT1; recombinant caTPT1, FP RNA substrate dephosphorylation; inhibition, % at 5 µM; actives 0.81% (n = 300,000); AID 1962;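 active = inhibition above the mean of all tested compounds plus 3 SD, set per screening campaign, cut at about 24% in these data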;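 note: plate controls were DMSO alone for no effect and ferristatin control at 100 nM for full effect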
HNF4A DNA FP = change in binding of human HNF4 alpha to DNA; HNF4a-FITC DNA binding, fluorescence polarization, 1 h; activity change, % at 10 µM; actives 0.3% (n = 360,000); in the data active = activity change above about 30%, passing the limit was not always enough
Target sequence (P41235 whole entry, looked up): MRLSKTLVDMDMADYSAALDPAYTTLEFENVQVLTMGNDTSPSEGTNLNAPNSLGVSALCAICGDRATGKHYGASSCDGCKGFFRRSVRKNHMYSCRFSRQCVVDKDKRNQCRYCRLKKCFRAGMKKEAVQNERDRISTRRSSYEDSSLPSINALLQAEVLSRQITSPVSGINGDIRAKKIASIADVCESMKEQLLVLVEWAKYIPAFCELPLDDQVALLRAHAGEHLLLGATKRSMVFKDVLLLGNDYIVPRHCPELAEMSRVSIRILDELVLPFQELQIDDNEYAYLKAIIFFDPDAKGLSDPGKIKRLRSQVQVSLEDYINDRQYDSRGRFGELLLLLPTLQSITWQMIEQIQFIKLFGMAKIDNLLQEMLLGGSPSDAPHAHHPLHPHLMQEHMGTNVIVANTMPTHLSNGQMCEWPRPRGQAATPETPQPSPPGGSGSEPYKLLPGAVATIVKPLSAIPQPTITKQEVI
IDE cell inh = inhibits human insulin-degrading enzyme in HEK cells; FAbetaB cleavage, fluorescence polarization; inhibition, % at 5.59 µM; P14735; actives 0.41% (n = 320,000);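 active = percent inhibition above the average of all tested compounds plus 3 SD, set per screening campaign, cut at about 16% in these data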;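 note: IDE supplied by intact live HEK cells; FP after avidin binding of uncleaved biotin substrate so inhibition keeps polarization high; 0% = DMSO wells and 100% = 60 µM reference IDE inhibitor Ii1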
IDE cell activ = IDE (human) activation, cell-based | P14735 | HEK cells, FAbeta-B cleavage, fluorescence polarization; 0% vehicle, 100% cell-free pure enzyme wells | activation, % at 5.96 µM | actives 0.073% (n = 340,000) | AID 493087;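 active = activation above the mean of all tested compounds plus 3 SD, set per screening campaign, cut at about 17% in these data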
CRFR2-BP ag = CRF-BP/CRF-R2 complex agonism | AID 588473 | actives 0.46% (n = 350,000) | HEK293 CRF-R2/CRF-BP, calcium dye fluorescence (FLIPR); percent of saturating CRF peptide response | activation, % at 13.2 µM;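 active = activation of at least 50%, plus an integration ratio under a set limit after plate pattern correction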;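 note: plate controls were neutral control wells without compound for no effect and CRF at EC100 for full effect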
caTPT1 confirm = confirmation of Candida albicans TPT1 inhibitors; recombinant caTPT1, fluorescence polarization, RNase T1 coupled; AID 2149; actives 74% (n = 2,400); shares compounds with TPT1 inh; inhibition, % at 5 µM;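 active = inhibition above the primary screen limit, the mean inhibition of all tested compounds plus 3 SD, cut at about 25% in these data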
RNase T1 counter = RNase T1 inhibition in TPT1 counter-screen. shares compounds with TPT1 inh. RNase T1 cleavage, fluorescence polarization, 1536-well. inhibition, % at 5 µM. actives 83% (n = 2,400). AID 2153;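 active = inhibition above the solvent-only control well mean plus 3 SD, limit set per screening run, cut at about 23% in these data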;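 note: plate controls were DMSO wells with enzyme for no effect and wells without RNase T1 for full effect; inhibitors block cleavage so intact labeled substrate keeps polarization high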
Target sequence (P00651 whole entry, looked up): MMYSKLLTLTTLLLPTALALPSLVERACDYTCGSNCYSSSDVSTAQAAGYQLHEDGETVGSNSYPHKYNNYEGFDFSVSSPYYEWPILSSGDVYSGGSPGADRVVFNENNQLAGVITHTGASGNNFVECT
IDE inh confirm = cellular human IDE inhibition, confirmation; shares compounds with IDE cell inh; HEK cells, FAbetaB cleavage, fluorescence polarization; inhibition, % at 5.59 µM; actives 51% (n = 1,200);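 active = mean inhibition across triplicate wells above the cutoff set by the earlier primary insulin-degrading enzyme screen, cut at about 16% in these data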;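 note: 0% = DMSO wells and 100% = 60 µM reference IDE inhibitor Ii1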
HEK cytotox = counter-screen for IDE inhibitors: cytotoxicity in HEK cells | shares compounds with IDE cell inh | HEK293 cytotoxicity, ATP luminescence | inhibition, % at 5.59 µM | actives 28% (n = 1,200); in the data active = inhibition above about 22%;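 note: 0% = vehicle wells and 100% = reference cytotoxic drug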
An asterisk follows results filed as active; . = not tested or not shown.

SMILES	TPT1 inh	HNF4A DNA FP	IDE cell inh	IDE cell activ	CRFR2-BP ag	caTPT1 confirm	RNase T1 counter	others
COc1ccc(-c2ccc3c(c2)CNCc2cnnn2-3)cc1	.	-2	.	.	.	.	.
Cc1ccc(N2C(=O)/C(=C/N3CCN(C(=O)c4ccco4)CC3)C(=O)NC2=S)cc1C	17	2	4	6	-2	.	.
CCN1C(=O)C(=C/C=C/c2ccco2)C(=O)N(CC)C1=S	81*	98	7	-17	50*	100*	104*
CCN(CC)c1ccc(/C=C2\C(=O)NC(=S)N(c3ccc(OC)cc3OC)C2=O)o1	141*	160	33*	-33	29	150*	142*	IDE inh confirm=36*;HEK cytotox=4
C1=C(c2c[nH]c3ccccc23)CCN(Cc2ccccc2)C1	5	3	2	-2	4	.	.
CCOCC1(CCc2ccccc2)C(=O)NC(=S)NC1=O	.	0	.	1	-3	.	.
CCOC(=O)c1sc(/N=C/c2c(O)n(-c3ccccc3)c(=O)[nH]c2=O)c(C#N)c1C	32*	12	1	-1	11	17	20
CCN(CC)c1ccc(/C=C2/C(=O)NC(=O)N(Cc3ccco3)C2=O)cc1	48*	2	-1	-8	18	94*	107*
c1cc2c(cc1NC1=NCCO1)CCCC2	.	-2	.	6	-2	.	.
C=CCn1c(O)c(/C=C/C=Nc2ccccc2)c(=O)[nH]c1=O	84*	33	18*	-1	31	107*	129*	IDE inh confirm=11;HEK cytotox=6
CCn1c(O)c(/C=N/N2CCOCC2)c(=O)n(CC)c1=S	23	4	0	4	-1	.	.
O=C1NC(=S)N(c2ccc(Br)cc2)C(=O)/C1=C/N1CCN(C(=O)c2ccco2)CC1	86*	49*	8	-3	3	37*	52*
COc1ccc([N+](=O)[O-])cc1N=Cc1c(O)n(CCc2ccccc2)c(=O)n(C(C)C)c1=O	38*	2	-1	3	1	6	15
C[C@@H]1CN([C@@H](C)CO)C(=O)CCCn2cc(nn2)CO[C@H]1CN(C)C(=O)Oc1cccc2ccccc12	.	-1	.	.	0	.	.
N#CC(C#N)=Cc1ccc(N2CCOCC2)cc1	9	-1	-7	-9	4	.	.
O=C(NCC1=C(c2cccc3ccccc23)C[C@@H]2CC[C@H]1N2Cc1ccco1)c1cccs1	.	-8	.	.	-1	.	.
Cc1ccc(S(=O)(=O)NP(=O)(Oc2ccccc2)Oc2ccccc2)cc1	24*	1	5	-1	-1	9	19
CC1(CCO)C(=O)NC(=S)NC1=O	.	2	.	3	2	.	.
O=S(=O)(c1cc(Cl)cc(Cl)c1)N1Cc2cc(-c3ccccc3)ccc2-n2nncc2C1	.	-1	.	.	.	.	.
CN(C)C=C1C(=O)N(C2CCCCC2)C(=O)N(C2CCCCC2)C1=O	29*	0	0	7	47	43*	58*
COc1ccc(N2C(=O)/C(=C/c3ccc(N(C)C)o3)C(=O)NC2=S)cc1	134*	126	16	-17	43	142*	138*
COCCNC(=O)Cn1cc(/C=C2\C(=O)NC(=O)N(c3cccc(C)c3C)C2=O)c2ccccc21	11	2	-1	-3	3	.	.
COC(=O)C1=C(c2ccc(-c3ccccc3)c(F)c2)C[C@@H]2CC[C@H]1N2C(=O)NCc1cccc2ccccc12	.	1	5	4	4	.	.
CCN(CC)c1ccc(/C=C2\C(=O)NC(=S)N(C)C2=O)o1	123*	176	26*	-25	58*	135*	135*	IDE inh confirm=29*;HEK cytotox=14
Cc1ccc(N2C(=O)NC(=O)/C(=C\c3cc(C)n(-c4sc5c(c4C#N)CCCC5)c3C)C2=O)cc1	26*	-6	1	-3	18	36*	50*
SMILES	TPT1 inh	HNF4A DNA FP	IDE cell inh	IDE cell activ	CRFR2-BP ag	caTPT1 confirm	RNase T1 counter	others
COc1cccc(-n2c(/C=C/c3ccc(O)c(O)c3)nc3ccccc3c2=O)c1	55*	57*	160*	-101	5	65*	68*	IDE inh confirm=26*;HEK cytotox=17
CCN(CC)c1ccc(/C=C/[N+](=O)[O-])cc1	127*	3	6	-74	251*	118*	117*
Cc1cccc(C(O)(C(=O)O)c2ccccc2)c1 (stereo not drawn)	.	-5	.	-4	4	.	.
CCOC(=O)[C@]12Cc3cc(C)ccc3[C@H]1N(C(C)C)C(=O)c1ccccc12	.	-4	.	.	.	.	.
CC12CCC(=O)C=C1C=CC1C2CCC2(C)C(O)CCC12 (stereo not drawn)	.	2	.	1	0	.	.
O=C1OC(c2ccc([N+](=O)[O-])cc2)=N/C1=C/N1CC2CC(C1)c1cccc(=O)n1C2 (stereo not drawn)	34*	3	5	6	22	42*	54*
Cc1ccc(N2C(=O)NC(=O)/C(=C\c3ccc([N+](=O)[O-])o3)C2=O)cc1	29*	.	3	.	.	50*	21
Cc1ccccc1N1C(=O)NC(=O)/C(=C\c2ccc3c(c2)CCCN3Cc2ccccc2)C1=O	61*	0	5	-1	58*	154*	145*
COc1ccc(-n2c(/C=C/c3ccc(O)c(OC)c3)nc3ccccc3c2=O)cc1	45*	12	34*	-43	0	57*	67*	IDE inh confirm=102*;HEK cytotox=26*
COc1cccc(N2C(=O)/C(=C/c3ccc(C)o3)C(=O)NC2=S)c1	35*	11	5	1	1	35*	44*
O=c1[nH]c2ccccc2n1C1CCN(C(CCc2ccccc2)c2nnnn2-c2ccc3c(c2)OCCO3)CC1 (stereo not drawn)	.	0	.	.	.	.	.
CCCCCn1c(=O)c(C(=O)Nc2ccccc2Cl)c(O)c2ccccc21	-2	2	0	6	-1	.	.
COC(=O)C1=C(c2ccccc2)C[C@@H]2CC[C@H]1N2C(=O)NCc1ccc(C(F)(F)F)cc1	-3	0	-2	1	1	.	.
C[C@H]1COc2cc(N3CCN(C)CC3)ccc2S(=O)(=O)N1	.	-2	.	.	.	.	.
